In the supplement of paper PMC11732987, “Enantioselective OTUD7B fragment discovery through chemoproteomics screening and high-throughput optimisation” (Communications Chemistry, 2025):

How the values were obtained:
Assay in all cases: log2 ratio of Biotin-Ahx-Ub-VS probe labelling (fragment/DMSO); higher = less target engagement (more negative = stronger competition), active = hit call of the paper (q ≤ 0.05, log2 ratio ≤ -1)
Details in all cases: compound concentration: 200 uM; treatment time: 3 h
USP34 = USP34 (UniProt Q70CQ2)
Procedure, shortened: (§1)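 Triplicate samples of HEK293T lysate, 495 µg each, received fragment at 200 µM or vehicle for 3 h, followed by Biotin-Ahx-Ub-VS (0.5 µM final) for 1 h. After NeutrAvidin enrichment of labelled DUBs and LysC/trypsin digestion, peptides were run by diaPASEF LC-MS/MS. The values are average log2 fragment/vehicle ratios from global-median-normalised Spectronaut label-free quantities, tested by unpaired t-test on proteins having ≥2 unique peptides.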

USP36 = target: T1, USP36 (UniProt Q9P275)
T1 sequence (whole entry): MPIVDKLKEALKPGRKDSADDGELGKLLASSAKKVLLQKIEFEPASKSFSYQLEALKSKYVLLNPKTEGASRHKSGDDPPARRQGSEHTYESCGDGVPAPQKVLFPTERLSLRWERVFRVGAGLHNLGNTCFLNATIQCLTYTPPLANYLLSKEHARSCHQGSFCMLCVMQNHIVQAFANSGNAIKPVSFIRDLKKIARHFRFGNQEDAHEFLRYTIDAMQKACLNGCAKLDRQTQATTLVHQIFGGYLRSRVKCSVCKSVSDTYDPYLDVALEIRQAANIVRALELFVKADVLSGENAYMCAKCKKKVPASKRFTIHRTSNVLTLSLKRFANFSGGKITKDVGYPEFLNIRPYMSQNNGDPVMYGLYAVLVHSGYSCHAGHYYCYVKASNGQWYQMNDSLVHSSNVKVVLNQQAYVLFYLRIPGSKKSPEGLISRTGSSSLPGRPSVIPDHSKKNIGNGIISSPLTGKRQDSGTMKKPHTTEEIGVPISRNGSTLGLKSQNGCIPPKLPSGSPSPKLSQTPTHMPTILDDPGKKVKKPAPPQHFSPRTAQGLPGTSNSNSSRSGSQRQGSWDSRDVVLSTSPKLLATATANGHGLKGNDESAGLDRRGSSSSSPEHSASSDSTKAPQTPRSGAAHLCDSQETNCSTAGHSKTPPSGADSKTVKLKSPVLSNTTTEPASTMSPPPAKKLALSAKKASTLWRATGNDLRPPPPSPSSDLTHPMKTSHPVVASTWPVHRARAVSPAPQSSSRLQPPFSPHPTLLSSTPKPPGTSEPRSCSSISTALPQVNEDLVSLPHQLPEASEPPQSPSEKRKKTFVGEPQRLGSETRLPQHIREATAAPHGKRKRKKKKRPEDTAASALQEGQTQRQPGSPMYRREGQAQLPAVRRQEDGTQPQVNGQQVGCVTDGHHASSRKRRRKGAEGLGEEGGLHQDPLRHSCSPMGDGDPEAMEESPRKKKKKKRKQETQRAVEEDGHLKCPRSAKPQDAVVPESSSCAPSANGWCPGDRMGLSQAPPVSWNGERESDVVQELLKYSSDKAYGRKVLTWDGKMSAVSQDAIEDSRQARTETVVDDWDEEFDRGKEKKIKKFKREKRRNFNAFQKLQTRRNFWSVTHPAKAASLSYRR
Procedure, shortened: as §1

USP38 = target: T2, USP38 (UniProt Q8NB14)
T2 sequence (whole entry): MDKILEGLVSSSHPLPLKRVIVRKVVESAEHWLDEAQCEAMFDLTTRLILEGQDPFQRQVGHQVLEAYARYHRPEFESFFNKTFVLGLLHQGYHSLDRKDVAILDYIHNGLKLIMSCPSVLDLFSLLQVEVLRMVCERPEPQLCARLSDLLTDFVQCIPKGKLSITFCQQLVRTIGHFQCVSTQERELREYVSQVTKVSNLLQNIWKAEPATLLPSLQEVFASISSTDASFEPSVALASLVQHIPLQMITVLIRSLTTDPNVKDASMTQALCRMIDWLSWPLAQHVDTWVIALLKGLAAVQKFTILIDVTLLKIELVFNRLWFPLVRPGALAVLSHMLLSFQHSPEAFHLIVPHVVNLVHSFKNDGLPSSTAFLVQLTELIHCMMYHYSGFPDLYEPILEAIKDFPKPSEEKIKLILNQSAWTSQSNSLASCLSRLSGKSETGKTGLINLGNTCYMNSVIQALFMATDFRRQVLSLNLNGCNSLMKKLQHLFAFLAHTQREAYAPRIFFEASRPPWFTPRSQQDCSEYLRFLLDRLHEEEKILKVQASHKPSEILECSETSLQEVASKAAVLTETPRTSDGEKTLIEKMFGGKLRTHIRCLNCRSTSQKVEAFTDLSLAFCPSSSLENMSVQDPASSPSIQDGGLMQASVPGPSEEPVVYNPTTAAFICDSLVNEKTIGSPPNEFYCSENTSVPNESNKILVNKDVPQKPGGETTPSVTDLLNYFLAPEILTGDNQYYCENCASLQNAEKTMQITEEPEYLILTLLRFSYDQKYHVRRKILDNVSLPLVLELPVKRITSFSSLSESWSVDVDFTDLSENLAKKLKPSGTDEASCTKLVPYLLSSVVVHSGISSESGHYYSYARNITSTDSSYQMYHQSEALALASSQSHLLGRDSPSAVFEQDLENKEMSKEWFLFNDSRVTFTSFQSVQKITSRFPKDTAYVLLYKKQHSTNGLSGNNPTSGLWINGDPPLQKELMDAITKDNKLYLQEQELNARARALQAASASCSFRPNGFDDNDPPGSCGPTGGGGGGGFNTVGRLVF
Procedure, shortened: as §1

USP39 = target: T3, USP39 (UniProt Q53GS9)
T3 sequence (whole entry): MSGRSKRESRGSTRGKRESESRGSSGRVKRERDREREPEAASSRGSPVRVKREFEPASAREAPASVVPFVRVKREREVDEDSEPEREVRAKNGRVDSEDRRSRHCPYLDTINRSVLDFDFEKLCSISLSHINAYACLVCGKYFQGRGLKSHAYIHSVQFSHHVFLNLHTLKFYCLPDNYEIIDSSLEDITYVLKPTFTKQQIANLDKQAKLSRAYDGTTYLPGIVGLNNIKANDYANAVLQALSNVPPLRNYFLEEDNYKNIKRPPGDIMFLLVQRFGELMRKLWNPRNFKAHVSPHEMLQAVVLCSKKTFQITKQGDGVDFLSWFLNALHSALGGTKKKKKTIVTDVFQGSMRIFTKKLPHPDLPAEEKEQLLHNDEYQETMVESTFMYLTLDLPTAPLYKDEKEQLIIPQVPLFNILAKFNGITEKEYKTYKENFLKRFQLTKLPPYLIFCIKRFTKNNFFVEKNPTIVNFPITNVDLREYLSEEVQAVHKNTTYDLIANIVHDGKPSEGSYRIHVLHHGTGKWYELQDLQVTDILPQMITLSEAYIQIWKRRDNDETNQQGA
Procedure, shortened: as §1

USP4 = target: T4, USP4 (UniProt Q13107)
T4 sequence (whole entry): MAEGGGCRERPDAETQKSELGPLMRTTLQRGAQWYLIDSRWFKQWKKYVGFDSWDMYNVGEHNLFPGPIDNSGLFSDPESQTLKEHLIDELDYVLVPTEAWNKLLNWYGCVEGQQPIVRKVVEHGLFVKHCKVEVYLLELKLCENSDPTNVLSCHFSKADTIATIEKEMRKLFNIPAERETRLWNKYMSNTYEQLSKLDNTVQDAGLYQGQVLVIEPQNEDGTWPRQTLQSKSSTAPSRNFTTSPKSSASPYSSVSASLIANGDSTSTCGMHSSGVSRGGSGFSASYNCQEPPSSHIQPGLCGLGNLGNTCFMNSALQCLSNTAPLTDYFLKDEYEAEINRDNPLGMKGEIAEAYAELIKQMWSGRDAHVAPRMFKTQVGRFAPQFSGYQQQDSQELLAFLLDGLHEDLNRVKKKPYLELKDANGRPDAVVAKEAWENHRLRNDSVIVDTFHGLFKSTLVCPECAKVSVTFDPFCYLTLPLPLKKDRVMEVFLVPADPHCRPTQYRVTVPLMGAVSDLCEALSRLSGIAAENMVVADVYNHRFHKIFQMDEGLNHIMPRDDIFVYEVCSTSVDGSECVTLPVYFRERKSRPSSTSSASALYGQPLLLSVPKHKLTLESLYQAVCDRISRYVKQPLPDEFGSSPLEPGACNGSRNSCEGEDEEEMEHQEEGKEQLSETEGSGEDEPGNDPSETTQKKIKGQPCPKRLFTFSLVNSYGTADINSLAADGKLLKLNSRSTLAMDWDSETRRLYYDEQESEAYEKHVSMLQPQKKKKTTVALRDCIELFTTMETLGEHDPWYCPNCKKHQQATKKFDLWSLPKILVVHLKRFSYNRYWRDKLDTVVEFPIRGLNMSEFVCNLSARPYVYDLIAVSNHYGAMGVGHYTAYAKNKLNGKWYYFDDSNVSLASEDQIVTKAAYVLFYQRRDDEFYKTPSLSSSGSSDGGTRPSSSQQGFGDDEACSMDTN
Procedure, shortened: as §1

Measured: log2 ratio of Biotin-Ahx-Ub-VS probe labelling

USP34, sequence (Q70CQ2 whole entry, the tested form may be a part): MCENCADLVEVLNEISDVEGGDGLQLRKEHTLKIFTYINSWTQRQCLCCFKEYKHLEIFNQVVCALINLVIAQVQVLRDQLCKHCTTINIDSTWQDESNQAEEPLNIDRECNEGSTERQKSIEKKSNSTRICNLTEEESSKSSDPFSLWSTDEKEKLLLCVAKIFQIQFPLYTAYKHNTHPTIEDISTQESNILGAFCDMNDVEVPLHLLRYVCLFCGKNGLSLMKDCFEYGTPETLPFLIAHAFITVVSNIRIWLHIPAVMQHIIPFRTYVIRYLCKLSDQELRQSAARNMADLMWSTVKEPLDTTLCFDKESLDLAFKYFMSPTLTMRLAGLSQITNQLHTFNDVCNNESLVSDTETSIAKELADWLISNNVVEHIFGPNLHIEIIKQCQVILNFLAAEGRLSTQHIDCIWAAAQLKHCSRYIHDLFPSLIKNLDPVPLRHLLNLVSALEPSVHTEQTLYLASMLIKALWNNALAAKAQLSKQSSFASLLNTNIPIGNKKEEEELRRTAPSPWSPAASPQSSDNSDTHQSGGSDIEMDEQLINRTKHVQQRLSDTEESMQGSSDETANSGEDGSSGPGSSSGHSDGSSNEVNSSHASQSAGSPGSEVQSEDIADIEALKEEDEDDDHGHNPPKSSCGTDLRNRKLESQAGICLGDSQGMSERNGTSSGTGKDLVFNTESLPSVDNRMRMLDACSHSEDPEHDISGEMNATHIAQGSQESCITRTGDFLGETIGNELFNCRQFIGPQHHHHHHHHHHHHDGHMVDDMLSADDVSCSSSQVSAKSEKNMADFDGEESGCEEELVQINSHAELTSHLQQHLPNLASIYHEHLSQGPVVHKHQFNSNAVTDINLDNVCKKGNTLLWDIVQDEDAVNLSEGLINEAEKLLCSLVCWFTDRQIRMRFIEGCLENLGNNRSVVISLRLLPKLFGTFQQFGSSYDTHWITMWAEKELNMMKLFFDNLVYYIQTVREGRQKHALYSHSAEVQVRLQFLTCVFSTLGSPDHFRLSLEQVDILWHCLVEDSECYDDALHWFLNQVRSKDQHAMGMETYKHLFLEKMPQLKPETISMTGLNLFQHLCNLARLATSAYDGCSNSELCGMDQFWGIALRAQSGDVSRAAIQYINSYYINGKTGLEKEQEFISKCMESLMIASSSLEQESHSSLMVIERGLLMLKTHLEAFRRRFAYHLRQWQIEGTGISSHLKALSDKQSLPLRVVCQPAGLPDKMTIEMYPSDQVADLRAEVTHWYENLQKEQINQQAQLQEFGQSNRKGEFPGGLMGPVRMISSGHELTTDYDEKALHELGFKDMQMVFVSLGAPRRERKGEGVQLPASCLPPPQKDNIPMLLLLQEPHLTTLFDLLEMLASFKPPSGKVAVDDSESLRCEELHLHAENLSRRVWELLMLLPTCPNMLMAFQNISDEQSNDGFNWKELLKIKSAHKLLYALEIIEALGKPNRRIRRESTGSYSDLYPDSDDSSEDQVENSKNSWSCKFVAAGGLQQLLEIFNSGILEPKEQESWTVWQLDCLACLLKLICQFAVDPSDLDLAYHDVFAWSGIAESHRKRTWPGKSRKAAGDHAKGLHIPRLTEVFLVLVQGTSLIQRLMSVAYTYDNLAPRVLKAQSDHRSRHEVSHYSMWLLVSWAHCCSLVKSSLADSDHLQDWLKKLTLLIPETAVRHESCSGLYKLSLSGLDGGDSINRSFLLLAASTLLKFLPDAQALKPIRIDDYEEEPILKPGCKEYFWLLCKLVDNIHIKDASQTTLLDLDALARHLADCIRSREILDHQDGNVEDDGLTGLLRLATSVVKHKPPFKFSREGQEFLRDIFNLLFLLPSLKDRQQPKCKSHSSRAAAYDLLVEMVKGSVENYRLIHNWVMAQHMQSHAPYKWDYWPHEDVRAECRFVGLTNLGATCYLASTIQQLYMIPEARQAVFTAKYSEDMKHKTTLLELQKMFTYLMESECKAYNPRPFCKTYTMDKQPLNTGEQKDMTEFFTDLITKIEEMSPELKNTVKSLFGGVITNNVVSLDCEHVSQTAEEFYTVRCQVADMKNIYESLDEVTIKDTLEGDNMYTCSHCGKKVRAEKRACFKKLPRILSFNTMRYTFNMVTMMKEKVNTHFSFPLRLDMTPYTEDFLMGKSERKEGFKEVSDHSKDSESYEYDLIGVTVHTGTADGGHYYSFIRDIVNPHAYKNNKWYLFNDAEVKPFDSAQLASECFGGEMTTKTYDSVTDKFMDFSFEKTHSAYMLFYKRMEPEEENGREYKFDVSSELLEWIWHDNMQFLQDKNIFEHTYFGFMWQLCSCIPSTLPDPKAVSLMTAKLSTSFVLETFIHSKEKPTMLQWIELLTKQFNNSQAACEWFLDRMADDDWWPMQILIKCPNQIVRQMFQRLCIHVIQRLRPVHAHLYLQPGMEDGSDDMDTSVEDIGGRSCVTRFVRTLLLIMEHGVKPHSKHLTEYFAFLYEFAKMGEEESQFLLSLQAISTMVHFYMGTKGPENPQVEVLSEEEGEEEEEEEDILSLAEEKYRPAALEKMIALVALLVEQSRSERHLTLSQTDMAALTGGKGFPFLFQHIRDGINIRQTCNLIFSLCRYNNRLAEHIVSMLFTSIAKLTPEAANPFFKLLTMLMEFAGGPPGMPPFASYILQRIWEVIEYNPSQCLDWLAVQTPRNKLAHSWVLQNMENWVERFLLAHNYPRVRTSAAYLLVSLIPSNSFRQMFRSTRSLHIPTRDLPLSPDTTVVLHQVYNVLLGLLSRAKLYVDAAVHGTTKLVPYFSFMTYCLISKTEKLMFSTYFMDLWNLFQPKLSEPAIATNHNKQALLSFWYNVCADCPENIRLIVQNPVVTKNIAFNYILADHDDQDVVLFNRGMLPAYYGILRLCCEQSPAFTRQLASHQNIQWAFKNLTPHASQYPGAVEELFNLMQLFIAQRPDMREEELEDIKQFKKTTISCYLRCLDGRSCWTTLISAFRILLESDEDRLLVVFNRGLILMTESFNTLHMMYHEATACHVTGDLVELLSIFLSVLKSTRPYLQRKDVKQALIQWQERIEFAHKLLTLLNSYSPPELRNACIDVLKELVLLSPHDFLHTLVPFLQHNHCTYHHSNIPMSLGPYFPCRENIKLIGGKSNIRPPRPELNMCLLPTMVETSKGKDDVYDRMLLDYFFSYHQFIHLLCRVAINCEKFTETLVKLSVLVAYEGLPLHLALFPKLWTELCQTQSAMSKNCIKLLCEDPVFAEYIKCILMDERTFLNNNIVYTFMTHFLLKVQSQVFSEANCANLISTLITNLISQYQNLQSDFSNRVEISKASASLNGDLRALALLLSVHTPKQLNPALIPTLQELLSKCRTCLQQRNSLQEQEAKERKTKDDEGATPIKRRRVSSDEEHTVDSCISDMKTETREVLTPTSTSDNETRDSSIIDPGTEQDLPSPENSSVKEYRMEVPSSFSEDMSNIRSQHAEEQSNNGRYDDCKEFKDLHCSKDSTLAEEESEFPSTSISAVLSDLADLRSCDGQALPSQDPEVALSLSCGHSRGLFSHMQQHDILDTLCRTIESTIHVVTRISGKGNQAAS

NC(=O)C1CCCCN1C(=O)CCl (stereo not given)
inactive: USP34 -0.0479 | USP36 -0.322 | USP38 0.0849 | USP39 0.0987 | USP4 -0.0651
